Source: PubChem BioAssay AID686978 (National Center for Advancing Translational Sciences (NCATS), 2013)
About 64,000 (15%) of roughly 420,000 compounds were called active. Another 27% or so got no clear call; they are omitted. Calls come from the whole dose curve; as a rule, active = well fitted inhibition curve with a large enough effect; inconclusive = small, poorly fitted or top-dose-only effect; inactive = flat fitted curve, though single readings scatter. The list is a sample of the results. Entries that show only a call come without a potency.

assay: qHTS for Inhibitors of human tyrosyl-DNA phosphodiesterase 1 (TDP1): qHTS in cells in absence of CPT; details: DT40 Tdp1-/- hTDP1 cells, no CPT, ATP luminescence, 48 h; activity change, negative = growth inhibition: at 46.2 µM (top of the series); note: nearly all actives have a fitted effect of over 55% in size
Method in brief: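 Compound effects on proliferation are scored in DT40 Tdp1-/-;hTDP1 cells in the absence of CPT. ATP levels (CellTiter-Glo luminescence) are recorded after a ≥48 hr, 37 °C incubation.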
Potency is the fitted concentration of half-maximal effect.

Structure (SMILES)	Potency
Cn1c(=O)c2c(SCC(=O)NCC3CCCO3)nc(CC(C)(C)C)nc2n(C)c1=O (centres undefined)	inactive
CN1CCC(=O)N([C@H](CO)Cc2ccccc2)CC1	inactive
Cn1cc(CN2CCC(C(O)CCc3ccccc3)CC2)c(-c2ccccc2F)n1 (centres undefined)	inactive
N#C/C(=C/c1cccc([N+](=O)[O-])c1)c1nnc2n1CCCCC2	13 µM (active)
O=C(Nc1cccnc1Cl)c1cc(-c2ccccc2O)on1	inactive
CCN1CCN(C(=O)N(Cc2ccc(Cl)cc2)S(=O)(=O)c2ccc(C)cc2)CC1	inactive
Nc1nc(COC(=O)CCC(=O)c2ccc(Cl)cc2)nc(Nc2ccccc2)n1	inactive
CCc1nnc(NC(=O)C2CCN(C(=O)c3ccccc3C)CC2)s1	inactive
O=C1NC[C@H](CCCCN2CCN(CCc3ccccc3)C(=O)C2=O)N(CC2CCCCC2)C1=O	inactive
CCN1CCN(c2nc(Nc3cccc(F)c3)nc(N)c2[N+](=O)[O-])CC1	inactive
COc1ccc(-c2csc(NC3OC(=O)c4ccccc43)n2)cc1 (centres undefined)	6.51 µM (active)
Cc1ccc(CN2CCN(Cc3cccc(C)n3)CC2CCO)cc1 (centres undefined)	inactive
COC(=O)NNC1=CC(=O)CC(C)(C)C1	inactive
Cn1c(S(=O)(=O)O)nc2ccccc21	inactive
O=c1[nH]c(CN2CCOCC2)nc2scc(-c3ccccc3)c12	inactive
Cc1ccc(N=C2NC(=O)c3cccc([N+](=O)[O-])c32)cc1	inactive
O=C(CSc1nnc(-c2ccc(NS(=O)(=O)c3ccccc3)cc2)o1)NCC1CCCO1 (centres undefined)	inactive
COCCc1nn2c(=O)cc(COC(=O)c3cc(OC)c(OC)c(OC)c3)nc2s1	inactive
O=C(Nc1ccccc1Cl)N1CCC(CN2CCCC2)CC1	inactive
N/C(Cc1ccc([N+](=O)[O-])cc1)=N\OC(=O)COc1ccc2ccccc2c1	inactive
COc1ccc(O)c(/C=N/N=C/c2cccc([N+](=O)[O-])c2)c1	inactive
Cc1ccc(S(=O)(=O)N2C[C@@H]3CCCC[C@@H]3[C@@H](C)[C@H]2c2cn(Cc3ccccc3)c3ccc(F)cc23)cc1	6.51 µM (active)

Structure (SMILES)	Potency
CCCc1[nH]nc2c1C(c1ccc(Br)s1)C(C#N)=C(N)O2 (centres undefined)	7.31 µM (active)
O=NN(CCCl)C(=O)NCCc1cccc[n+]1[O-]	inactive
COCCCNC(=O)C1CCN(c2ccc(N3CCOCC3)nn2)CC1	inactive
COc1ccc(NC(=O)CN2CCN(S(=O)(=O)c3ccc(F)cc3)CC2)cc1Cl	inactive
COc1cccc(C(=O)Nc2c3c(nn2-c2cccc(C)c2C)CS(=O)(=O)C3)c1OC	15.8 µM (active)
CN1CCN(S(=O)(=O)c2ccc(NC(=O)c3ccco3)cc2)CC1	inactive
O=[N+]([O-])c1ccc(N2CCN(c3ccc(F)cc3)CC2)cn1	inactive
COc1ccccc1NC(=O)C[n+]1ccccc1	inactive
O=C(COc1ccc(Cl)cc1)Nc1ccc2oc(=O)ccc2c1	inactive
CCN1C(=O)[C@@H]2[C@@H](c3ccc(-c4ccccc4)cc3)N3CCCC[C@@]3(C(=O)OC)[C@@H]2C1=O	16.4 µM (active)
CCOC(=O)c1cnc(SCC(=O)Nc2ccccc2C(=O)OC)nc1N	23.1 µM (active)
CCn1c(CNC(=O)c2ccc(OC)c(OC)c2)nnc1SCC(=O)Nc1ccccc1	inactive
O=C(COC(=O)c1ccc(F)c(S(=O)(=O)N2CCOCC2)c1)NCc1ccc2c(c1)OCO2	inactive
COc1ccc(C(C#N)N2N=C(C)CC2(C)C)cc1 (centres undefined)	inactive
COc1ccccc1C1/C(=C(/O)c2ccc(C)cc2)C(=O)C(=O)N1Cc1ccco1 (centres undefined)	inactive
O=C(Nc1ccccc1)N[C@H]1C[C@H](C(=O)O)Nc2cc(Cl)cc(Cl)c21	inactive
Nc1nc2ncccn2c1-c1ccccc1	inactive
COc1ccc(Cn2cc(CN3CCS(=O)(=O)N(Cc4ccc(-c5cccc(Cl)c5)cc4)C(C)C3=O)nn2)cc1 (centres undefined)	25.9 µM (active)
Cc1nc2ccccc2c(=O)n1NC(=O)c1ccc(Cl)c([N+](=O)[O-])c1	inactive
C=CCNC(=O)COc1coc(CN2CCN(Cc3ccccc3)CC2)cc1=O	inactive
COc1ccc(C(=O)Nc2ccc3c(c2)OCO3)cc1OC	inactive
CCOc1ccc(-n2c(O)c(/C=N/Nc3nnc(C)c(=O)[nH]3)c3ccccc3c2=O)cc1	0.92 µM (active)

Structure (SMILES)	Potency
Cc1ccc(-n2ncc3c(=O)[nH]cnc32)c(C)c1	inactive
COc1ccc(NC(=S)SC)cc1OC	inactive
CN1CCN(C(=O)c2ccc(NC(=O)c3ccc(Br)o3)cc2)CC1	inactive
O=C(COC(=O)Cc1ccccc1F)NNC(=O)c1ccc(Cl)cc1	inactive
C[C@H](CO)N1C[C@H](C)[C@@H](CN(C)S(=O)(=O)c2ccc(F)cc2)OCc2cnnn2CCCC1=O	inactive
COc1ccc(OCCCCN2CCC(C)CC2)cc1	inactive
COc1cc(C(=O)NCCS(=O)(=O)N2CCN(c3ccccc3)CC2)cc(OC)c1OC	20.6 µM (active)
Nc1c(Cl)cc(-c2csc(N3CCCC3c3nc4cc(Cl)c(Cl)cc4n3CCOCCO)n2)cc1Cl (centres undefined)	inactive
COc1cc(C2C(C(=O)c3cccs3)=C(O)C(=O)N2CCN2CCOCC2)ccc1OCCC(C)C (centres undefined)	inactive
COc1ccc(C(C)(O)c2nc(-c3cc(F)cc(F)c3)cs2)cc1 (centres undefined)	16.4 µM (active)
O=C(Nc1nccs1)c1cc(S(=O)(=O)N2CCOCC2)c(Cl)cc1Cl	inactive
CCOC(=O)C1=C(c2ccccc2)Nc2ncnn2C1c1ccc(Cl)cc1 (centres undefined)	18.4 µM (active)
COc1ccc(NC(=O)N2CCCC2C(=O)NCc2ccccc2Cl)cc1 (centres undefined)	inactive
Cc1cc(C)c2nc(-c3ccco3)cc(C(=O)O)c2c1	inactive
O=C(CN1CCCCCC1)Nc1c(Cl)cc(Cl)cc1Cl	inactive
CCOc1ccc(NS(=O)(=O)c2ccc(C(=O)NCC(c3ccccc3OC)N3CCCC3)cc2)cc1 (centres undefined)	18.4 µM (active)
COc1c(C(=O)N2CCCC2)ccc2ccccc12	inactive
CCOc1cc(/C=N/O)cc(Br)c1OC	inactive
O=C(Nc1ccccc1)c1ccc(NC(=O)c2cccs2)cc1	inactive
O=C(Nc1cccc(Cl)c1)OCc1ccccn1	inactive
